Experimental data: PubChem BioAssay
For some of these results: Results with a measured potency or affinity are listed apart. The source made the active and inactive calls.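 The calls were made as follows, unless noted: active = primary screen hit whose calcium fluorescence ratio, in both repeats, exceeds the weak agonist control mean by 3 SD; inactive = the rest.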

Experiments:
[1] = tested on: TRPC4 beta (transient receptor potential cation channel C4), mouse; experiment: activators of mouse TRPC4 channel, confirmation, cell-based, Fluo4 calcium, HEK293 TRPC4beta/mu-opioid, duplicates, 10 µM (AID 2426;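 active = fluorescence ratio normalized to control raised more than 50% in primary screen plus both repeat runs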); conditions: Fluo4 calcium fluorescence, at 10 µM; active compounds read high
[2] = tested on: transient receptor potential cation channel C4 beta (TRPC4), mouse; experiment: activators of mouse TRPC4 channel, confirmation, cell-based, second round, Fluo4, HEK293 TRPC4beta/mu-opioid, 1 µM (AID 2461;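 active = primary screen active and over 50% activation in each of two duplicate runs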); conditions: Fluo4 calcium fluorescence, at 1 µM; active compounds read high
[3] = tested on: TRPC4 (transient receptor potential cation channel C4 beta), mouse; experiment: positive allosteric modulators of mouse TRPC4, confirmation, cell-based, second round, Fluo-4, HEK293 TRPC4beta/mu-opioid, 1 µM (AID 2554;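 active = primary screen hit whose fluorescence ratio, in both repeats, exceeds the weak agonist control mean by 3 SD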); conditions: DAMGO EC20, Fluo-4 calcium flux, at 1 µM; active compounds read high
[4] = tested on: TRPC4 beta (transient receptor potential cation channel C4), mouse; experiment: positive allosteric modulators of mouse TRPC4, confirmation, cell-based, Fluo-4, HEK293 TRPC4beta/mu-opioid (AID 2555); conditions: DAMGO EC20, Fluo-4 calcium flux, at 10 µM; active compounds read high
[5] = target: Short transient receptor potential channel 4 (Mus musculus) (UniProt Q9QUQ5); experiment: inhibitors of mouse TRPC4 channel, confirmation, cell-based, Fluo4, HEK293 TRPC4beta/mu-opioid (AID 2636;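 active = calcium signal cut by more than 3 SD below the full-agonist control yet still positive, in both repeats and the earlier primary screen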); conditions: DAMGO, Fluo4 calcium flux, at 10 µM; active compounds read high
[6] = target: Short transient receptor potential channel 4 (Mus musculus) (UniProt Q9QUQ5); experiment: inhibitors of mouse TRPC4 channel, confirmation, cell-based, second round, Fluo4, HEK293 TRPC4beta/mu-opioid, 1 µM (AID 2637;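 active = calcium signal ratio cut to more than 3 SD under the fully stimulated control mean yet still positive, in both repeats and the primary screen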;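 as to inhibition: percent of integrated ratio relative to wells lacking test compound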); conditions: Fluo4 calcium flux, DAMGO, at 1 µM; active compounds read high
[7] = target: Short transient receptor potential channel 4 (Mus musculus) (UniProt Q9QUQ5); experiment: mouse TRPC4 channel activators, dose response, cell-based, HEK293 TRPC4/mu-opioid, Fluo-4 calcium (AID 434937;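 active = primary screen activator hit with a dose response curve and TRPC4 channel activation at any tested dose; inactive = no activation, no dose response, or not a primary hit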)
[8] = target: Short transient receptor potential channel 4 (Mus musculus) (UniProt Q9QUQ5); experiment: TRPC4 positive allosteric modulators, dose response, cell-based, HEK293 TRPC4/mu-opioid, Fluo-4 calcium, EC20 DAMGO (AID 434941;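 active = earlier screen potentiator hit that boosts the TRPC4 ion channel at some dose, with a dose response; inactive = no potentiation, no dose response, or not a prior hit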;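 also: calcium entry triggered by an EC20 dose of DAMGO at the co-expressed mu-opioid receptor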)
[9] = target: Short transient receptor potential channel 6 (Mus musculus) (UniProt Q61143); experiment: inhibition of mouse TRPC6 channel, confirmation, selectivity assay for TRPC4 inhibitor project, cell-based, HEK293, membrane potential dye, duplicate (AID 434948;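 active = active in primary screen and both duplicates, each dropping signal beyond three positive-control SD with fluorescence still positive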); conditions: HEK293 TRPC6, membrane potential dye fluorescence, at 10 µM, stimulated with maximal-effect acetylcholine; active compounds read high
[10] = target: Short transient receptor potential channel 6 (Mus musculus) (UniProt Q61143); experiment: activation of mouse TRPC6 channel, confirmation, selectivity assay for TRPC4 activator project, cell-based, HEK293, membrane potential dye, duplicate (AID 434950;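 active = membrane potential signal rise above negative control mean plus 3 SD in both duplicates, also active in the earlier TRPC4 screen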); conditions: HEK293 TRPC6, membrane potential fluorescence, at 10 µM; active compounds read high
[11] = target: Short transient receptor potential channel 6 (Mus musculus) (UniProt Q61143); experiment: TRPC6 potentiation by TRPC4 potentiator hits, confirmation, selectivity assay for TRPC4 potentiator project, HEK293 cells, membrane potential dye, duplicate (AID 434952;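 active = compound raising the membrane signal above positive-control mean plus 3 SD in both repeats, and a primary screen hit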); conditions: HEK293 TRPC6, membrane potential dye fluorescence, at 10 µM, maximal acetylcholine added after compound; active compounds read high
[12] = target: Short transient receptor potential channel 4 (Mus musculus) (UniProt Q9QUQ5); experiment: calcium flux activators in TRPC4/5HT1a cells, counter-screen for TRPC4 activator project, cell-based, second counter screen, HEK293 TRPC4/5HT1a, Fluo-4 (AID 434977;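 active = calcium signal rise above buffer-control mean plus 5 SD in both duplicates, and also a hit in the primary screen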); conditions: Fluo-4 calcium flux, at 10 µM; active compounds read high
[13] = calcium flux inhibitors in TRPC4/5HT1a cells, confirmation, counter-screen for TRPC4 inhibitor project, cell-based, second counter screen, HEK293 TRPC4/5HT1a, Fluo-4 (AID 434978;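 active = primary screen active whose calcium signal fell more than 3 SD beyond the full-serotonin control mean in both duplicate plates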); conditions: Fluo-4 calcium flux, at 10 µM, serotonin added to trigger calcium flux; active compounds read high
[14] = tested on: TRPC4 (mouse), co-expressed with 5HT1a in HEK293; experiment: calcium flux potentiators in TRPC4/5HT1a cells, confirmation, counter-screen for TRPC4 potentiator project, cell-based, second counter screen, HEK293 TRPC4/5HT1a, Fluo-4 (AID 434979;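 active = signal rise over 3 SD above mean of control wells given weak agonist, in both repeats and first screen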); conditions: Fluo-4 calcium flux, at 10 µM, serotonin added at its EC20 dose; active compounds read high
[15] = calcium flux activation in mu-opioid HEK293 cells, confirmation, counter-screen for TRPC4 activator project, cell-based, HEK293 mu-opioid receptor line (AID 449723;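 active = hit in primary screen, with calcium signal over 5 SD above buffer well mean in both duplicates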;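 also: counter screen cells carry the mu-opioid receptor alone and lack TRPC4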); conditions: Fluo-4 calcium fluorescence, at 10 µM; active compounds read high
[16] = calcium flux enhancement in mu-opioid HEK293 cells, confirmation, counter-screen for TRPC4 allosteric potentiator project, cell-based, HEK293 mu-opioid receptor line (AID 449724;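 active = calcium signal rise more than 3 SD above the low-dose agonist control mean, in both duplicate plates and the primary screen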); conditions: Fluo-4 calcium flux, at 10 µM, compound added before EC20 DAMGO stimulus; active compounds read high

Measured: inhibition

Short transient receptor potential channel 6 (Mus musculus), sequence (Q61143 whole entry, looked up): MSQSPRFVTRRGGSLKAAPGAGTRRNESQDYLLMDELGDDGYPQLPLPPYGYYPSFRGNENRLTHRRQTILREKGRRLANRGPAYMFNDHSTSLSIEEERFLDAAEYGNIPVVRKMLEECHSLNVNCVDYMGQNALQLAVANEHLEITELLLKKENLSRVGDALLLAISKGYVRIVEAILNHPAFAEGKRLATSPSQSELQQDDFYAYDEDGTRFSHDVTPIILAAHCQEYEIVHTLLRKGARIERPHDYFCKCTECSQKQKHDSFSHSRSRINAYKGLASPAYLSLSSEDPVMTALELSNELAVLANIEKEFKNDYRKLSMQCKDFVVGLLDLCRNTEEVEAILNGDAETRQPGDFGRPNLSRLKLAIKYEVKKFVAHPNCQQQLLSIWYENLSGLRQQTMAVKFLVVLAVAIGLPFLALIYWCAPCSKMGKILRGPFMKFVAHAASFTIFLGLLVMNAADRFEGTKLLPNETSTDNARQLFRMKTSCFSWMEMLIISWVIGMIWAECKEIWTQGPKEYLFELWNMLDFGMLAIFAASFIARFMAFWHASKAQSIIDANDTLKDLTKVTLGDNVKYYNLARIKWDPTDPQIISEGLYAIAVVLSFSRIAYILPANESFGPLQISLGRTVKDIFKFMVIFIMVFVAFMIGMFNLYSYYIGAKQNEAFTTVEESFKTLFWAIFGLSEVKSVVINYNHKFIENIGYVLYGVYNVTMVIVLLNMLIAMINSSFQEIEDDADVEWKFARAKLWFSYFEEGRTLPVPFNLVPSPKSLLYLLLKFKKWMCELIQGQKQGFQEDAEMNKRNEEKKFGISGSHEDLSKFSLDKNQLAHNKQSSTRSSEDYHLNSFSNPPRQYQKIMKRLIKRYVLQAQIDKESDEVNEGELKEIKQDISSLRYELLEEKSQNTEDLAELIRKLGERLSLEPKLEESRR
Short transient receptor potential channel 4 (Mus musculus), sequence (Q9QUQ5 whole entry, looked up): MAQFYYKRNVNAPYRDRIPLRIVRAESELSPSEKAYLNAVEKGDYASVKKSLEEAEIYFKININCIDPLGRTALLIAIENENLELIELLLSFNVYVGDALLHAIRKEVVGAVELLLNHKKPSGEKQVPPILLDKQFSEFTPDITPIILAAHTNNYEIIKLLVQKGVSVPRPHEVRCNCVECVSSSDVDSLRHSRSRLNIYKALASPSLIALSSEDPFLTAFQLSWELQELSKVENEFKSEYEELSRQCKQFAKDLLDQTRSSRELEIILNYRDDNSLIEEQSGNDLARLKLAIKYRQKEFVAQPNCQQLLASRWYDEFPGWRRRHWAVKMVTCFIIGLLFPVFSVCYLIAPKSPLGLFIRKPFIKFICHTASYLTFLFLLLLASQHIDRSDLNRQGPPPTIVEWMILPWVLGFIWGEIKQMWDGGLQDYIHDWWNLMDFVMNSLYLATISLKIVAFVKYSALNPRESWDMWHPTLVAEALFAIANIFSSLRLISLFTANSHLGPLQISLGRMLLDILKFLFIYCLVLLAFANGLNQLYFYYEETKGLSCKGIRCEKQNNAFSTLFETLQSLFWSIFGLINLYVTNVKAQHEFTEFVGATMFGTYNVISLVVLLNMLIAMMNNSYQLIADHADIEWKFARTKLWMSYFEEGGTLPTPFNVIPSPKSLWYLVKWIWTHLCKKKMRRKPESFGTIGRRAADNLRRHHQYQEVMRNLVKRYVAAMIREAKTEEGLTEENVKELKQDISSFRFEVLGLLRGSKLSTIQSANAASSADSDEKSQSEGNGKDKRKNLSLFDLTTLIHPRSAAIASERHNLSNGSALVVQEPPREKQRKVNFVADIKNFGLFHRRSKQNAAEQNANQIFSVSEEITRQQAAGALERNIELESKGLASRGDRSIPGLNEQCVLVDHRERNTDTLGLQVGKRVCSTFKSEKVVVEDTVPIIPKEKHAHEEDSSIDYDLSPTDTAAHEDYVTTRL

COc1ccc(C(Nc2ccccn2)c2c(NC(=O)c3ccco3)sc(C)c2C)cc1OC (stereo unspecified)
active: [5] 78% | [6] 38%
inactive: all other assays above

Cc1onc(-c2c(F)cccc2Cl)c1C(=O)N(C)CC(=O)Nc1cccc(F)c1
active: [5] 84%
inactive: all other assays above

Cc1c(CCOC(=O)c2cccc([N+](=O)[O-])c2)sc[n+]1CC(=O)c1ccccc1
active: [5] 88% | [13] 28.9%
inactive: all other assays above

COc1cccc(O)c1CN1CCCC(C(=O)c2cccc(C(F)(F)F)c2)C1 (stereo unspecified)
active: [5] 70% | [13] 34.3%
inactive: all other assays above

Cn1cc(CNCC2CCCO2)c(-c2ccc(Oc3ccccc3)cc2)n1 (stereo unspecified)
active: [5] 92% | [13] 45.9%
inactive: all other assays above

Cc1c(N(C)S(=O)(=O)c2cc(C(=O)NCC3CCCO3)ccc2Cl)c(=O)n(-c2ccccc2)n1C (stereo unspecified)
active: [5] 84% | [6] 45%
inactive: all other assays above

CCOC(=O)c1oc2ccccc2c1CN1CCCCC1
active: [5] 91% | [13] 34.9%
inactive: all other assays above

O=S(=O)(c1ccccc1)N1CCN(C/C=C/c2ccccc2)CC1
active: [5] 93%
inactive: all other assays above

Cc1ccc(/C=C2\SC(=S)N(C(Cc3ccccc3)C(=O)O)C2=O)cc1 (stereo unspecified)
active: [13] 18.3%
inactive: all other assays above

CCOC(=O)C1(Cc2ccccc2)CCN(Cc2ccc(C)s2)CC1
active: [5] 88% | [13] 13.9%
inactive: all other assays above

Cc1cc([N+](=O)[O-])ccc1NCc1ccccc1
active: [5] 97% | [6] 44%
inactive: all other assays above

Cc1cccc2cc(CN(CCCN(C)C)C(=S)NCCc3ccccc3)c(=O)[nH]c12
inactive: all assays above

CN(CC(=O)NC1CCCc2ccccc21)C1CCCCC1 (stereo unspecified)
active: [5] 80%
inactive: all other assays above

Fc1ccc(CN2CCC(Cc3ccccc3)CC2)cc1F
active: [5] 89% | [13] 25.9%
inactive: all other assays above

COc1cc(OC)c(C2N(C)c3ccccc3N2C)cc1OC
active: [5] 77%
inactive: all other assays above

COc1ccc(-c2csc(NC(=O)Cc3cccc4ccccc34)c2C(=O)O)cc1
active: [5] 90% | [13] 40.2%
inactive: all other assays above
